Bioassay records as filed in PubChem.
MEKK2wt PB1 HTS = raises or lowers MEK5 binding to wildtype human MEKK2 PB1 domain. 290,000 compounds, 1.1% hits. bead flow cytometry, Alexa488-MEK5 binding to MEKK2 WT; actives lie on both sides. binding response (% of control), % at 10 µM; in the data active = binding response below about 67% or above about 130%
MEKK3 PB1 HTS = raises or lowers MEK5 binding to the human MEKK3 PB1 domain | Q99759 | bead-based flow cytometry, Alexa488-MEK5 binding to MEKK3; actives lie on both sides; 0 = blocked by unlabeled MEK5, 100 = vehicle | binding response (% of control), % at 10 µM | 290,000 compounds, 1.4% hits;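 active = binding response more than 3 SD above or below the average of its plate-row segment, actives on both sides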;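 also: Alexa488 bead fluorescence after subtracting the streptavidin-only scavenger bead signal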
UBC13 inh = inhibitors of human UBC13 polyubiquitin chain formation | P61088 | TR-FRET | inhibition, % at 20 µM | 330,000 compounds, 0.47% hits; in the data active = inhibition above about 45%, passing the limit was not always enough
Target sequence (P61088 whole entry, looked up): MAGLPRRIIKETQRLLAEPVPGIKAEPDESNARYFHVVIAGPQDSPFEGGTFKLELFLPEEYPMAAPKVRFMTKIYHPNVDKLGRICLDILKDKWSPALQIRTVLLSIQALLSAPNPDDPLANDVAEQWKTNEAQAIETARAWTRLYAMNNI
Rce1 inh = yeast Ras-converting enzyme inhibition; Q03530; yeast membranes, quenched prenylated peptide cleavage fluorescence; calls only; 290,000 compounds, 0.27% hits; AID 2563;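 active = fall in fluorescence gain of 50% or more versus controls, with final raw signal at or below 3038400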;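 also: plate controls were neutral control wells for no effect and wells lacking membranes for full effect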
Target sequence (Q03530 whole entry, looked up): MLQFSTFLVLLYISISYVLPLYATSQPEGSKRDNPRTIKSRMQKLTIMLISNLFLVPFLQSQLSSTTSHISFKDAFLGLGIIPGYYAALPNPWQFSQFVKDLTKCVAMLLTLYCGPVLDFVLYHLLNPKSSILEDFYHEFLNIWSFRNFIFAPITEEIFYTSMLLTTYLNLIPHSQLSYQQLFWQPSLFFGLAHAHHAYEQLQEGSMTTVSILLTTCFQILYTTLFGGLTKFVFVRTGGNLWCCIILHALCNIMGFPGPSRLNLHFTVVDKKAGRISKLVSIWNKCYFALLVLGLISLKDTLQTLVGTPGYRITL
MEKK2mut PB1 HTS = signal of MEK5 binding to mutant human MEKK2 PB1 domain. bead flow cytometry, Alexa488-MEK5 binding to MEKK2 mutant. percent response, % at 10 µM. 290,000 compounds, 0.35% hits; in the data active = percent response above about 24%, passing the limit was not always enough
MEKK2wt confirm = raises or lowers MEK5 binding to wildtype human MEKK2, retest; shares compounds with MEKK3 PB1 HTS; bead flow cytometry, Alexa488-MEK5 binding to MEKK2 WT; actives lie on both sides; binding response (% of control), % at 10 µM; 5,900 compounds, 2.4% hits; in the data active = binding response below about 16% or above about 210%; inactive = in between
MEKK2mut-MEK5 = signal of MEK5 binding to mutant human MEKK2, retest. shares compounds with MEKK3 PB1 HTS. bead flow cytometry, Alexa488-MEK5 binding to MEKK2 mutant. percent response, % at 10 µM. 5,900 compounds, 2% hits. AID 1893; in the data active = percent response mostly above about 71%, no sharp cut-off; inactive = mostly below about 38%;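 also: higher means compound restores mutant binding toward wildtype level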
MEKK3-MEK5 inh = MEKK3-MEK5 PB1 inhibition, single concentration confirmation; shares compounds with MEKK3 PB1 HTS; bead flow cytometry, Alexa488-MEK5 binding to MEKK3; hits give low values; binding response (% of control), % at 10 µM; 5,900 compounds, 1.8% hits; AID 1894;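 active = binding response below 72% of control, or above a set upper limit, though filed actives all read lower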;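 also: 100% = DMSO only wells and 0% = binding blocked by excess unlabeled MEK5; lower values mean stronger disruption of MEK5 binding to MEKK3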
* = called active by the depositor; i = inactive; x = no result shown; [ ] = dose if it differs, or a comment. Only some compounds are listed: those with a hit (about 2.5% of all), similar ones and a draw of the others.

SMILES | MEKK2wt PB1 HTS | MEKK3 PB1 HTS | UBC13 inh | Rce1 inh | MEKK2mut PB1 HTS | MEKK2wt confirm | MEKK2mut-MEK5 | MEKK3-MEK5 inh
Cc1nc(C)n(C(C)CNS(=O)(=O)c2ccc(C)c(C)c2)n1 (stereo unspecified) | 99 | 101 | 2 | i | 5 | x | x | x
CCCC12CN3CCN(CC(C3)/C1=N\NC(=O)c1ccccc1N)C2 | 114 | 154* | 9 | i | 1 | 99 | -5 | 101
CCN(CC)c1ccc(C=Nc2ccc(C#N)cc2)c(O)c1 | 67*[inhibitor] | 101 | -11 | i | -36 | 101 | 5 | 106
Cc1ccc(NC(=S)NN(C)c2cc(C)nc(C)n2)cc1 | 107 | 129* | 1 | i | 1 | 99 | 1 | 100
Cc1ccccc1SCC(=O)NCCCn1ccnc1 | 108 | 104 | -7 | i | -4 | x | x | x
Fc1ccc(-n2cc(-c3ccccc3)c3c(=S)nc[nH]c32)cc1 | 99 | 101 | 43 | i | -5 | x | x | x
CC(C)CC(=O)NC(=S)NNC(=O)c1ccc([N+](=O)[O-])cc1 | 92 | 97 | -16 | i | 0 | x | x | x
CCCCC1CCC(C(=O)N(CCOC)c2c(N)n(CCCC)c(=O)[nH]c2=O)CC1 (stereo unspecified) | x | x | 4 | i | x | x | x | x
CC(=O)N(C)c1ccc(OCC(O)Cn2c(C)nc3ccccc32)cc1 (stereo unspecified) | 115 | 135* | 19 | i | 1 | 98 | -2 | 101
CCCN(CC(=O)Nc1cccc(Br)c1)CC(=O)Nc1ccc(F)c(F)c1F | 154* | 101 | 1 | i | 31 | 103 | -3 | 101
COc1cccc(C(C)NC(=O)Nc2cc(Cl)ccc2OC)c1 (stereo unspecified) | 101 | 100 | 2 | i | 0 | x | x | x
Cc1ccc(NS(=O)(=O)c2cccc(C(=O)N/N=C/c3ccc4c(c3)OCCO4)c2)c(C)c1 | 110 | 129* | 22 | i | 0 | 97 | -3 | 98
CC1CCCCN1CCCNC(=O)c1ccc(NC(=O)C2=CSCCO2)cc1 (stereo unspecified) | 109 | 98 | 5 | i | 3 | x | x | x
N#C/C(=C\c1ccc(N2CCOCC2)cc1)c1ccccc1 | 100 | 137* | -4 | i | 0 | 102 | 2 | 101
COC(=O)c1c(NC(=O)c2cccnc2)sc(C(=O)N(C)C)c1C | 109 | 162* | -9 | i | 1 | 107 | 3 | 106
COc1cccc(Oc2ccc(C(F)(F)F)cc2NC(=O)CN2C(=O)NC3(CCCC3)C2=O)c1 | x | x | -14 | x | x | x | x | x
CCN(CC)CCNC(=O)c1cc(-c2ccc(Br)s2)nc2ccccc12 | 141* | 100 | 34 | i | 43* | 156 | 34 | 107
C=CCSC1=N/C(=C\c2cccnc2)C(=O)N1c1ccc(OC)cc1 | 99 | 102 | 2 | i | -1 | x | x | x
COc1cccc(OCC(O)CNC2CCCC2)c1 (stereo unspecified) | 110 | 107 | -1 | i | 16 | x | x | x
COc1ccc(C(=NNc2ccccc2C(=O)O)c2ccc(OC)cc2)cc1 | 99 | 150* | -8 | i | 0 | 94 | 4 | 101
CC(=O)Nc1ccc(SCC(=O)Nc2ccc(Cl)cn2)cc1 | 101 | 102 | -6 | i | 0 | x | x | x
CC(C)c1ccc(NC(=O)C2CCN(S(=O)(=O)c3ccc4c(c3)C(C)(C)C(=O)N4C)CC2)cc1 | 103 | 102 | 8 | i | 2 | x | x | x
COc1cc2nc(N3CCN(c4cc(C)ccc4C)CC3)nc(N)c2cc1OC | 186* | 106 | 43 | i | 42* | 226* | 75* | 113
COc1ccc(-c2nn(-c3ccccc3)cc2C(=O)NC2CC2)cc1 | x | x | 4 | x | x | x | x | x
Cc1ccc2sc(N(CCCN(C)C)C(=O)c3ccc(S(=O)(=O)N4CCc5ccccc5C4)cc3)nc2c1C | x | x | 24 | i | x | x | x | x
